# Compounds without any hit were thinned out: in the full panel of roughly 79,000, 15% have a hit. Activity calls are given as the source filed them. No stated cut-off is given here; in the data, active means growth inhibition above about 70%; inactive means the rest.
# Experiment: NCI Yeast Anticancer Drug Screen. Data for the rad50 strain (AID 155);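 further: 0% = growth of vehicle-only cultures of the same strain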
# Conditions: S. cerevisiae rad50 strain growth inhibition; at 50.0 µM; active compounds read high
# Summary of the method: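 Relative growth inhibition (compound vs vehicle) was measured in yeast with a defined repair-gene alteration.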
row,SMILES,growth inhibition
1,Cc1cc(C)n2nc(N)c(C#N)c2c1C#N,17.2% (inactive)
2,CC(=O)OCC1OC(n2c(O)c(N=NC(N)=S)c3ccc([N+](=O)[O-])cc32)C(OC(C)=O)C1OC(C)=O (stereo not drawn),96.5% (active)
3,CC1(c2cccs2)C(C#N)(C#N)C1(C#N)C#N,92.8% (active)
4,O=C1C=CC(=O)N1C12CC3CC(CC(C3)C1)C2,90.8% (active)
5,C(=C/c1cnnc2ccccc12)/c1ccccn1,67.2% (inactive)
6,COc1ccc2c(c1)C1(C)CCCC(C)(C(=O)O)C1CC2 (stereo not drawn),99.5% (active)
7,CCN(CC)c1ccc(N=Nc2ccc(Br)cn2)c(O)c1,96.8% (active)
8,O=[N+]([O-])c1cc(NC(=S)SCc2ccccc2)ccc1Cl,98.8% (active)
9,C(=C/c1ccnc2ccccc12)/c1cccs1,98.2% (active)
10,O=P1(O)c2ccccc2CS(=O)(=O)Cc2ccccc21,21.4% (inactive)
11,CN1C(Cl)=NS(=O)(=O)c2ccccc21,-23% (inactive)
12,O=C1C=CC(=O)N1c1ccc(Cl)cc1,91.6% (active)
13,CC(C)CC(C(=O)SCC(C)N1CCCC1)c1ccccc1 (stereo not drawn),48% (inactive)
14,CC(C)OC(=O)c1ccc(CCC2=CC(=O)C=CC2=O)cc1,81.1% (active)
15,Cc1ccnc2[nH]c3ccccc3c(=O)c12,81.5% (active)
16,COc1cc(/C=C/C(=O)c2ccc(O)c(OC)c2)ccc1O,14% (inactive)
17,CC12C=CC(=O)C=C1CCC1C3CCC(O)(C(=O)CO)C3(C)CC(O)C12F (stereo not drawn),11.4% (inactive)
18,O=Cc1ccc2c(c1)CC1(C2)Cc2ccc3c(c2C1)CCC3 (stereo not drawn),92.9% (active)
19,C[N+](C)(C)CC(=O)N/N=C(\C(=O)NC1=C(Cl)C(=O)c2ccccc2C1=O)C(C#N)c1nc(-c2ccc([N+](=O)[O-])cc2)cs1 (stereo not drawn),76% (active)
20,NC(=O)CC1CCC(c2ccccc2)CC1 (stereo not drawn),44% (inactive)
21,O=C(CC(C[N+](=O)[O-])c1ccc2c(c1)OCO2)c1ccccc1 (stereo not drawn),-12.5% (inactive)
22,CC(=O)OCCCCCCCCCCCCCCO,50% (inactive)
23,CCOC(=O)c1sc(N/N=C2\NC(=O)/C(=C/c3ccc([N+](=O)[O-])cc3)S2)nc1C,92.8% (active)
24,O=C1OC(c2ccc3c(c2)OCO3)Sc2ccccc21 (stereo not drawn),30.1% (inactive)

# Experiment: NCI Yeast Anticancer Drug Screen. Data for the mec2-1 strain (AID 157)
# Conditions: S. cerevisiae mec2-1 strain, at 5.0 µM (retest, dose inferred, filed as 0.5), active compounds read high
# Summary of the method: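 Cells of the genetically defined mec2-1 yeast strain are incubated with test compound. Inhibition of growth is calculated against vehicle-treated controls.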
row,SMILES,growth inhibition
1,Oc1ccc2oc3ccccc3c2c1,0% (inactive)
2,O=C(O)Cc1cc(I)c(Oc2ccc(O)c(I)c2)c(I)c1,0% (inactive)
3,O=C(O)/C(=C\c1ccc(Cl)cc1)c1ccc(C(F)(F)F)cc1[N+](=O)[O-],8% (inactive)
4,Fc1ccc(NC(=S)SCc2ccccc2)cc1,-2% (inactive)
5,CN(C)c1ccccc1CC(c1c[nH]c2ccccc12)c1c[nH]c2ccccc12,73% (active)
6,O=C(c1ccccc1)N1CCN(c2cccc(Cl)c2)CC1,0% (inactive)
7,[C-]#[N+]C(C)(c1ccccc1)c1ccccc1,-34% (inactive)
8,Nc1ccccc1[S][Sn]([c]1ccccc1)([c]1ccccc1)[c]1ccccc1,99% (active)
9,O=C1C(Cl)=C(Cl)C(=O)c2cc(Cl)c(Cl)cc21,89% (active)
10,CCCCCCCNC1CCCc2cc(OC)ccc21 (stereo not drawn),22% (inactive)
11,NCCc1ccc2oc3cc(=O)c4ccccc4c-3nc2c1,-1% (inactive)
12,C/C=C/c1cc2c(cc1O)CC[C@@H]1[C@@H]2CC[C@]2(C)[C@@H](O)CC[C@@H]12,12% (inactive)
13,c1ccc(SSc2ccccn2)nc1,69% (inactive)
14,COC1=C2C[C@@H](C)C[C@@H](OC)[C@@H](O)[C@H](C)/C=C(\C)[C@@H](OC(N)=O)[C@H](OC)/C=C\C=C(/C)C(=O)NC(=CC1=O)C2=O,81% (active)
15,NCc1ccccc1-c1c2nc(c(-c3ccccc3CN)c3ccc([nH]3)c(-c3ccccc3CN)c3nc(c(-c4ccccc4CN)c4ccc1[nH]4)C=C3)C=C2,34% (inactive)
16,Cc1cc(C)n2nc(N)c(C#N)c2c1C#N,1% (inactive)
17,CC(=O)OCC1OC(n2c(O)c(N=NC(N)=S)c3ccc([N+](=O)[O-])cc32)C(OC(C)=O)C1OC(C)=O (stereo not drawn),5% (inactive)
18,CC1(c2cccs2)C(C#N)(C#N)C1(C#N)C#N,9% (inactive)
19,O=C1C=CC(=O)N1C12CC3CC(CC(C3)C1)C2,62% (inactive)
20,C(=C/c1cnnc2ccccc12)/c1ccccn1,8% (inactive)

row,SMILES,growth inhibition
1,COc1ccc2c(c1)C1(C)CCCC(C)(C(=O)O)C1CC2 (stereo not drawn),-7% (inactive)
2,CCN(CC)c1ccc(N=Nc2ccc(Br)cn2)c(O)c1,-4% (inactive)
3,O=[N+]([O-])c1cc(NC(=S)SCc2ccccc2)ccc1Cl,74% (active)
4,C(=C/c1ccnc2ccccc12)/c1cccs1,1% (inactive)
5,O=P1(O)c2ccccc2CS(=O)(=O)Cc2ccccc21,21% (inactive)
6,CN1C(Cl)=NS(=O)(=O)c2ccccc21,14% (inactive)
7,O=C1C=CC(=O)N1c1ccc(Cl)cc1,79% (active)
8,CC(C)CC(C(=O)SCC(C)N1CCCC1)c1ccccc1 (stereo not drawn),8% (inactive)
9,CC(C)OC(=O)c1ccc(CCC2=CC(=O)C=CC2=O)cc1,53% (inactive)
10,Cc1ccnc2[nH]c3ccccc3c(=O)c12,38% (inactive)
11,COc1cc(/C=C/C(=O)c2ccc(O)c(OC)c2)ccc1O,16% (inactive)
12,CC12C=CC(=O)C=C1CCC1C3CCC(O)(C(=O)CO)C3(C)CC(O)C12F (stereo not drawn),4% (inactive)
13,O=Cc1ccc2c(c1)CC1(C2)Cc2ccc3c(c2C1)CCC3 (stereo not drawn),0% (inactive)
14,C[N+](C)(C)CC(=O)N/N=C(\C(=O)NC1=C(Cl)C(=O)c2ccccc2C1=O)C(C#N)c1nc(-c2ccc([N+](=O)[O-])cc2)cs1 (stereo not drawn),6% (inactive)
15,NC(=O)CC1CCC(c2ccccc2)CC1 (stereo not drawn),-6% (inactive)
16,O=C(CC(C[N+](=O)[O-])c1ccc2c(c1)OCO2)c1ccccc1 (stereo not drawn),9% (inactive)
17,CC(=O)OCCCCCCCCCCCCCCO,0% (inactive)
18,CCOC(=O)c1sc(N/N=C2\NC(=O)/C(=C/c3ccc([N+](=O)[O-])cc3)S2)nc1C,10% (inactive)
19,O=C1OC(c2ccc3c(c2)OCO3)Sc2ccccc21 (stereo not drawn),-4% (inactive)

# Reference: PubChem BioAssay (NCI)
